# Compound activity (PubChem BioAssay)
# In the library only some 21% were active in any assay of this set; here they are far more common.
# DRD3 antagonist – blocks the human D3 dopamine receptor | P35462 | D3R cells, DiscoveRx beta-arrestin luminescence, antagonist mode; hits give low values | max response, negative = inhibition, % | 360,000 tested, 2.5% active | AID 652054; in the data active means max response below about -50%; inconclusive means no clear call, values can overlap the other calls; further: on the % scale 0 is the no-effect control and ±100 the full control effect
# Target sequence (P35462 whole entry, looked up): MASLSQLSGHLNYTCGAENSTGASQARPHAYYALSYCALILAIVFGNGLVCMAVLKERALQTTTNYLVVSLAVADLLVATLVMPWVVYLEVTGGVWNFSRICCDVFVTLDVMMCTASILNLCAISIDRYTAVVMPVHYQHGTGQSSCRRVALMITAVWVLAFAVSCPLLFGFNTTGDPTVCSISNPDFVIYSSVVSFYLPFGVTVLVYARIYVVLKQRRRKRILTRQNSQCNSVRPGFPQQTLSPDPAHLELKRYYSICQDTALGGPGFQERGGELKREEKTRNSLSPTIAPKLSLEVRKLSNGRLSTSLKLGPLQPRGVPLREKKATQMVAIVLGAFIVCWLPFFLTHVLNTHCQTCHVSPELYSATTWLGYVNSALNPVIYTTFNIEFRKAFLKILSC
#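 Cells plated overnight at 1500 cells/well, then exposed to library compounds with dopamine controls for 90 minutes at 37 degrees C. DiscoveRx reagent added for 30–60 minutes at room temperature; luminescence read, quantitative HTS format.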
# ClpP mod – qHTS Assay for Activators of ClpP; ATP-dependent Clp protease proteolytic subunit (Bacillus subtilis (strain 168)), P80244; purified B. subtilis ClpP, FRET peptide cleavage, 20 min; Potency, µM (highest dose often 57.5 µM), inactives show at the top dose activity change, negative = active; 340,000 tested, 1.9% active; AID 651965, 2013; active means well fitted falling curve with a large enough effect; inconclusive means small, poorly fitted or top-dose-only effect; inactive means no such curve, though single readings can be large or run the other way; further: potency means the concentration at half of the fitted maximal effect; the source files actives as falling curves though it sought activators and does not explain the sign; nearly all actives have a fitted effect of over 65% in size
# Target sequence (P80244 whole entry, looked up): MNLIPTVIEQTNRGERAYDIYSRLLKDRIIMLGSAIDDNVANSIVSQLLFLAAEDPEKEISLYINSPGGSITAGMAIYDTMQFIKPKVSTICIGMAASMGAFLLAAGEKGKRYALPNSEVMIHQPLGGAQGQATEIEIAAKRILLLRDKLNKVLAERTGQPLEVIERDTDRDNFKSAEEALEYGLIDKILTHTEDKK
#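 Purified B. subtilis ClpP, 10 microg/mL final in Tris/HCl pH8 with KCl, BSA, glycerol and Tween-20, cleaved an Abz/nitrotyrosine-quenched decapeptide. Fluorescence (ex 320, em 430) was read at 0 and 20 min at room temperature. Delta was normalized to 5.8 microM ADEP and DMSO/no-enzyme controls.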
# DT40 TDP1 CPT – DT40-hTDP1 cell growth loss with CPT | chicken DT40 Tdp1-/-;hTDP1 cells + 20 nM CPT, ATP luminescence, 48 h | Potency, µM (titrated, usually from 46.2 µM), for inactives: top-dose activity change, negative = growth inhibition, most hits filed as inhibitors | 420,000 tested, 12% active | AID 686979; further: potency means the concentration at half of the fitted maximal effect; on the % scale 0 is the no-effect control and ±100 the full control effect; nearly all actives have a fitted effect of over 55% in size
#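 Chicken DT40 Tdp1-/- cells stably complemented with human TDP1 were seeded at 400 cells/well in medium containing 20 nM camptothecin, exposed to pin-transferred compounds, and grown at 37 °C for at least 48 hr. Viability was read as ATP luminescence.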
# D3 ag – activates the human D3 dopamine receptor; P35462; D3R DiscoveRx beta-arrestin cells, luminescence, 90 min; max activation, %; 410,000 tested, 0.58% active; in the data active means max activation above about 30%; further: 0% is about no effect
#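 Cells at 1500/well, incubated overnight, then treated with pinned compounds (dopamine as control) for 90 min at 37 degrees C. DiscoveRx reagent added for 30 - 60 minutes at room temperature; luminescence read.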
# IL-1B inflam inh – inhibitors of inflammasome signaling (IL-1 beta secretion). 360,000 tested, 4.7% active. AID 743279. activity change, % at 57.5 µM. THP-1 LPS/ATP IL-1B secretion, AlphaLISA, 16 h; hits give low values; in the data active means activity change below about -50%; inconclusive means mostly about -30% to -49%; further: on the % scale 0 is the no-effect control and ±100 the full control effect
#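 THP-1 cells pretreated 1 hr with compounds (up to 57.5 uM final), then stimulated with LPS (250 ng/mL final) plus ATP (1.25 mM final); secreted IL-1B measured by AlphaLISA after 16 hr, decreased signal indicating inhibition.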
# TDP1 cell noCPT – qHTS for Inhibitors of human tyrosyl-DNA phosphodiesterase 1 (TDP1): qHTS in cells in absence of CPT; Potency, µM (doses to about 46.2 µM), inactives show top-dose activity change, negative = growth inhibition, hits mostly inhibitors; 420,000 tested, 15% active; AID 686978, 2013; DT40 Tdp1-/- hTDP1 cells, no CPT, ATP luminescence, 48 h; further: potency means the concentration at half of the fitted maximal effect; on the % scale 0 is the no-effect control and ±100 the full control effect; nearly all actives have a fitted effect of over 55% in size
#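 Camptothecin absent (DMSO only). Human TDP1-complemented DT40 knockout cells, 400 cells/well, 37 °C for minimum 48 hr; ATP measured via CellTiter-Glo, 30 min dark incubation, luminescence.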
# The depositor's hits bear a star; ? = inconclusive; . = no result given; [ ] = dose if it differs, or a comment. Unless noted, the call rests on the fitted dose curve; in most records, active means well fitted inhibition curve with a large enough effect; inconclusive means small, poorly fitted or top-dose-only effect; inactive means flat fitted curve, though single readings scatter.
SMILES,DRD3 antagonist,ClpP mod,DT40 TDP1 CPT,D3 ag,IL-1B inflam inh,TDP1 cell noCPT
O=C(CCN1CCN(c2ccc(F)cc2)CC1)Nc1ccccc1F,-5,-2%,?,-4,-23,?
CC[C@H](C)[C@@H](NC(=O)O[C@@H]1C(=O)c2cc(OC)ccc2O[C@H]1c1ccc(OC)c(Br)c1)C(=O)OC,-16,?,?,-13,?,18µM*
CCC(C)N(C(=O)CSc1nc(C)nc2ccccc12)C1CCS(=O)(=O)C1 (configuration not stated),-6,-1%,1%,7,-59*,?
O=C(Cn1cnc2c(nnn2Cc2ccc(Cl)cc2)c1=O)N1CCN(c2ccccc2)CC1,-4,1%,18µM*,-1,-10,21µM*
CCc1ccc2occ(CC(=O)N(Cc3ccc(N(C)C)cc3)C3CCS(=O)(=O)C3)c2c1 (configuration not stated),.,0%,?,0,.,?
Cc1ccc(S(=O)(=O)CCC(=O)NCCN2C(=O)S/C(=C\c3ccccc3)C2=O)cc1,9,2%,?,8,?,?
COc1ccc(NC(=O)c2cccc(Cn3cc(Br)c([N+](=O)[O-])n3)c2)c(C)c1,15,2%,?,-2,22,18µM*
CCOC(=O)N1CCN(C(=O)c2ccc(N(C)S(=O)(=O)c3ccc(C)cc3)cc2)CC1,5,-1%,?,9,0,?
CCN(CC)C1=CC2=CC(=C(C#N)C#N)CCC2CC1 (configuration not stated),8,.,-14%,-13,-2,?
CC(C)n1nc(C(=O)Nc2nc3ccc(S(C)(=O)=O)cc3s2)c2ccccc2c1=O,16,-2%,-14%,7,4,-14%
CCOC(=O)c1c(CSC(=N)N)n(-c2ccc(Br)cc2)c2cc(Br)c(OC(C)=O)cc12,-3,?,?,17,-109*,23µM*
CC1(C)CC2CC(C)(CN2S(=O)(=O)c2ccc(C(=O)Nc3cccc(S(=O)(=O)N4CCOCC4)c3)cc2)C1 (configuration not stated),-13,?,4.1µM*,-9,-21,5.8µM*
COc1ccc(S(=O)(=O)Nc2ccccc2C(=O)N2CCCCC2)cc1C,1,1%,-11%,-12,-12,-3%
O=C(Nc1cccc(-c2cccc(Cl)c2)c1)C1CCN(Cc2ccon2)CC1,3,-2%,13µM*,-4,-61*,29µM*
Cc1ccccc1OCC(O)Cn1c(Br)nc2c1c(=O)[nH]c(=O)n2C (configuration not stated),43,-2%,13µM*,12,43,?
Cc1ccccc1-n1nc2c(c1NC(=O)c1c(-c3ccccc3Cl)noc1C)CSC2,?,-3%,-30%,-11,-6,21µM*
Cc1cc(C(=O)CN2C(=O)NC3(CCCc4sccc43)C2=O)c(C)n1-c1ccccc1 (configuration not stated),0,-4%,?,-5,?,-25%
CC(=O)c1ccc(OCc2cc(C(=O)NC(C)c3cnn(C)c3)no2)cc1 (configuration not stated),7,0%,-29%,4,9,-5%
CS(=O)(=O)Nc1cccc(-c2cnc3ccccc3n2)c1,-24,.,-6%,-6,-14,21µM*
COc1ccc2c(c1)OC/C(=C/c1cccs1)C2=O,-5,2%,3%,1,-27,?
Cc1ccc2c(c1)C(=O)CC(c1ccccc1)S2 (configuration not stated),-9,.,-29%,2,-6,-26%
COc1ccc(CNc2ccc3cn[nH]c3c2)c(OC)c1OC,-3,?,?,12,42,?
COC(=O)Cc1cc(=O)[nH]c(/N=C(\N)Nc2ccc(C(C)C)cc2)n1,21,.,?,7,53,?
CCCn1c(C2CCCN2c2nc(-c3cccc(Br)c3)cs2)nc2cc(Cl)c(Cl)cc21 (configuration not stated),-22,-2%,?,-32,-6,18µM*
CCOC(=O)COC(=O)c1ccc(Oc2cc(C)nc(SC)n2)cc1,-11,0%,22%,1,6,-4%
SMILES,DRD3 antagonist,ClpP mod,DT40 TDP1 CPT,D3 ag,IL-1B inflam inh,TDP1 cell noCPT
O=[N+]([O-])c1cccc(-c2nc3ccccc3s/c2=N/O)c1,?,.,-14%,-11,-81*,?
CCN(Cc1ccccc1)C(c1cccs1)c1nnnn1C1CCCCC1 (configuration not stated),10,1%,?,-2,-8,29µM*
Cc1ccccc1NC(=O)c1c(NC(=O)C(C)Oc2cccc(Cl)c2)sc2c1CCCC2 (configuration not stated),.,4%,-20%,7,.,-18%
CN1CCN(C(=O)c2ccc(Cn3cc(Cl)cn3)o2)CC1,16,.,2%,0,1,-16%
O=C(NCC1Cc2cccc(-c3cccnc3)c2O1)c1cc(-c2ccccc2)n[nH]1 (configuration not stated),.,.,-1%[9.04 µM],.,.,?
O=C(Nc1nc(-c2ccc(Br)cc2)ns1)c1ccc(F)cc1,.,-6%,?,13,.,18µM*
C[C@H](CO)N1C[C@H](C)[C@@H](CN(C)C(=O)NC2CCCCC2)Oc2c(NS(=O)(=O)c3ccc(F)cc3)cccc2C1=O,-11,-5%,-23%,31*,13,?
CCOC(=O)c1ccc(NC(=O)CC2Nc3cccc4cccc(c34)NC2=O)cc1 (configuration not stated),.,-1%,2.6µM*,3,.,2.6µM*
CCOC(=O)C1CCN(C(=O)c2[nH]c(C(F)(F)F)nc2-c2ccccc2)CC1,0,-2%,-2%,5,11,4%
COc1ccc(NC(=O)NC2(C(=O)N3CCCC(C)C3)CCCCC2)cc1 (configuration not stated),1,.,?,2,7,?
N#CC1=C2SCC(O)(c3ccccc3)N2C(=O)CC1c1ccccc1F (configuration not stated),2,-2%,13µM*,4,?,8.2µM*
COc1ccccc1CNC(=O)c1cnn(-c2nccc(-c3cccs3)n2)c1C,.,.,18µM*,.,.,?
CC(C)C[C@H]1CN=C(Nc2ccccc2)N1CCCC1CCCCC1,-17,0%,?,-57,-63*,18µM*
Cc1ccc(/C=C/c2ccc3cccc(O)c3n2)s1,?,.,?,-13,-16,16µM*
CCc1ccccc1Nc1cc(C(=O)NC(C)c2ccccc2)c2ccccc2n1 (configuration not stated),.,?,29µM*,-21,.,?
CCN(CC(=O)NCc1cccs1)C(=O)c1ccc(S(=O)(=O)N(CC)c2ccccc2)cc1,-2,0%,-6%,2,-18,-18%
NC(=S)N=Nc1c(O)n(Cc2ccccc2)c2ccccc12,-9,4%,5.8µM*,-19,11,6.5µM*
COc1ccc(CCN(C)S(=O)(=O)c2cn(C)c(=O)n(C)c2=O)cc1OC,-17,2%,-6%,-17,14,17%
